Reference: PubChem BioAssay (Tox21)
Where “and” joins values, the source holds several entries; their conditions need not be identical. Identical values can stand only once. Unmarked numbers belong to inactive results. Inconclusive results are not listed. Where a call stands in place of a potency, no number is given. Calls of active or inactive are those of the source. Calls follow the shape of the dose curve; as a rule, active = well fitted curve in the direction sought with a large enough effect in the repeat runs; inconclusive = weak or mixed curves; inactive = no such curve, though single readings can be large; an effect the other way counts as inactive or inconclusive.

What was measured:
[1] = Caspase-3/7 induction in HepG2 cells by small molecules, qHTS assay (AID 1346978); also: nearly all actives have a fitted effect of over 15% in size
Procedure, shortened: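 Caspase-3/7 induction was measured by Caspase-Glo 3/7 luminescence (30 min, room temperature) after a 17 hr compound exposure of wild-type HepG2 cells seeded at 2,000 per well and pre-incubated 5 hr.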

[2] = Caspase-3/7 induction in CHO-K1 cells by small molecules, qHTS cell viability counter screen (AID 1346979); also: nearly all actives have a fitted effect of over 35% in size; also: potency is read from the fitted curve at half-maximal effect
Procedure, shortened: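 CHO-K1 wt, 1,500 cells/well; 5hr pre-incubation 37C/5% CO2; compound pin transfer (DMSO); 16hr exposure; CellTiter-Fluor added, 1hr, fluorescence read.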

[3] = Caspase-3/7 induction in CHO-K1 cells by small molecules, qHTS assay (AID 1346980); also: nearly all actives have a fitted effect of over 15% in size
Procedure, shortened: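 Luminescent Caspase-Glo 3/7 read (30min, room temperature) quantified apoptosis induction. Cells were wild-type CHO-K1, treated with compound for 17hr at 37 C and 5% CO2.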

[4] = biological target: Nuclear receptor subfamily 1 group I member 2 (Homo sapiens) (UniProt O75469); assay: Human pregnane X receptor (PXR) small molecule agonists, qHTS assay (AID 1346982); also: nearly all actives have a fitted effect of over 35% in size; also: potency is read from the fitted curve at half-maximal effect
Procedure, shortened: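 After plating in 5% charcoal-stripped FBS and a 5 hr rest, PXR-Luc HepG2 cells received compounds in DMSO. Following 24 hr at 37 C, ONE-Glo was added and light output read.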

[5] = biological target: Cytochrome P450 2D6 (Homo sapiens) (UniProt P10635); assay: Cytochrome P450 Family 2 Subfamily D Member 6 (CYP2D6) small molecule antagonists: luciferase reporter qHTS assay (AID 1671196); also: nearly all actives have a fitted effect of over 50% in size; also: potency is read from the fitted curve at half-maximal effect
Procedure, shortened: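 Quantitative HTS of Tox21 chemicals against CYP2D6 using a luminescent proluciferin substrate. After NADPH addition, 1 h room-temperature reaction; luminescence recorded 20 min post detection reagent.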

[6] = biological target: Cytochrome P450 2C19 (Homo sapiens) (UniProt P33261); assay: Cytochrome P450 Family 2 Subfamily C Member 19 (CYP2C19) small molecule antagonists: luciferase reporter qHTS assay (AID 1671197); also: nearly all actives have a fitted effect of over 65% in size; also: potency is read from the fitted curve at half-maximal effect
Procedure, shortened: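 Enzyme-substrate mix with proluciferin substrate (P450-Glo CYP2C19 system) preincubated with compounds 10 min at room temperature; NADPH regeneration solution added, 37C for 1 h; detection reagent stops reaction, luminescence read after 20 min. Ketoconazole positive control.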

[7] = biological target: Cytochrome P450 2C9 (Homo sapiens) (UniProt P11712); assay: Cytochrome P450 Family 2 Subfamily C Member 9 (CYP2C9) small molecule antagonists: luciferase reporter qHTS assay (AID 1671198); also: nearly all actives have a fitted effect of over 50% in size; also: potency is read from the fitted curve at half-maximal effect
Procedure, shortened: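 Enzyme-substrate mix preincubated with compound 10 min at room temperature; reaction started with NADPH regeneration solution, 1 h 37C. Luminescent luciferin product read after 20 min detection reagent.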

[8] = biological target: Cytochrome P450 1A2 (Homo sapiens) (UniProt P05177); assay: Cytochrome P450 Family 1 Subfamily A Member 2 (CYP1A2) small molecule antagonists: luciferase reporter qHTS assay (AID 1671199); also: nearly all actives have a fitted effect of over 50% in size; also: potency is read from the fitted curve at half-maximal effect
Procedure, shortened: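 Quantitative high-throughput format using the P450-Glo CYP1A2 system. Reaction initiated by NADPH regeneration solution, 1 h at room temperature, then stopped with detection reagent; luminescence measured 20 min later.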

[9] = biological target: Voltage-gated inwardly rectifying potassium channel KCNH2 (Homo sapiens) (UniProt Q12809); assay: Human Ether-a-go-go-Related Gene (hERG) channel small molecule antagonists: fluorescence cell-based qHTS assay (AID 1671200);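 also: hERG-expressing U2OS cells given a thallium stimulus after FluxOR II dye loading; series mostly up to about 77 µM; nearly all actives have a fitted effect of over 50% in size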
Procedure, shortened: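 Read-out: thallium influx as a surrogate for potassium, tracked as fluorescence (480 nm ex/540 nm em) every second for 2 min after Stimulus Buffer addition in dye-loaded hERG-U2OS cells.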

[10] = biological target: Cytochrome P450 3A4 (Homo sapiens) (UniProt P08684); assay: Cytochrome P450 Family 3 Subfamily A Member 4 (CYP3A4) small molecule antagonists: luciferase reporter qHTS assay (AID 1671201); also: nearly all actives have a fitted effect of over 50% in size; also: potency is read from the fitted curve at half-maximal effect
Procedure, shortened: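 Luminescent readout (RLU) proportional to CYP3A4 activity, from luciferin generated off a proluciferin substrate. Enzyme–substrate mix plus compound 10 min at room temp, NADPH regeneration 1 h, detection reagent 20 min.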

[11] = biological target: Nuclear receptor subfamily 1 group I member 2 (Rattus norvegicus) (UniProt Q9R1A7); assay: Rat pregnane X receptor (rPXR) activation by small molecules, qHTS assay (AID 1346983); details: rPXR luciferase reporter cells, One-Glo luminescence, 24 h; max activation: hits give high values; also: nearly all actives have a fitted effect of over 20% in size
Procedure, shortened: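 Luminescent readout (One-Glo luciferase, 30 min room temperature) followed 24 hr compound treatment at 37 C of rPXR cells plated 2,000 per well and preincubated 5hr; qHTS format with compounds delivered in DMSO.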

[12] = biological target: Nuclear receptor subfamily 1 group I member 2 (Homo sapiens) (UniProt O75469); assay: CYP3A4 induction through human pregnane X receptor (PXR) by small molecules, qHTS assay (AID 1346984); also: nearly all actives have a fitted effect of over 40% in size
Procedure, shortened: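 Human PXR activation is tracked via CYP3A4 promoter-luciferase in DPX-2 (HepG2) cells. Compounds treat cells for 24hr at 37C, and luminescence is read after One-Glo.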

[13] = biological target: Nuclear receptor subfamily 1 group I member 2 (Homo sapiens) (UniProt O75469); assay: Human pregnane X receptor (PXR) activation by small molecules, qHTS assay (AID 1346985); also: nearly all actives have a fitted effect of over 40% in size
Procedure, shortened: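 DPX-2 cells (HepG2 co-transfected with a PXR response element and a CYP3A4-promoter luciferase construct) were seeded at 2,000 per well, rested 5 hr at 37C, then exposed to DMSO-dissolved compounds for 24 hr. Activation was read as luciferase luminescence.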

[14] = Caspase-3/7 induction in HepG2 cells by small molecules, qHTS cell viability counter screen (AID 1346981); also: series mostly up to about 92 µM; nearly all actives have a fitted effect of over 30% in size
Procedure, shortened: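 The parent HepG2 line is plated at 2,000 cells per well and rested 5 hr before compound pinning from DMSO stocks. Following a 16-hr treatment at 37 C, a fluorogenic live-cell substrate (CellTiter-Fluor) reports viability after 1 hr.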

Chain of Cytochrome P450 1A2 (Homo sapiens) (P05177 whole entry, looked up): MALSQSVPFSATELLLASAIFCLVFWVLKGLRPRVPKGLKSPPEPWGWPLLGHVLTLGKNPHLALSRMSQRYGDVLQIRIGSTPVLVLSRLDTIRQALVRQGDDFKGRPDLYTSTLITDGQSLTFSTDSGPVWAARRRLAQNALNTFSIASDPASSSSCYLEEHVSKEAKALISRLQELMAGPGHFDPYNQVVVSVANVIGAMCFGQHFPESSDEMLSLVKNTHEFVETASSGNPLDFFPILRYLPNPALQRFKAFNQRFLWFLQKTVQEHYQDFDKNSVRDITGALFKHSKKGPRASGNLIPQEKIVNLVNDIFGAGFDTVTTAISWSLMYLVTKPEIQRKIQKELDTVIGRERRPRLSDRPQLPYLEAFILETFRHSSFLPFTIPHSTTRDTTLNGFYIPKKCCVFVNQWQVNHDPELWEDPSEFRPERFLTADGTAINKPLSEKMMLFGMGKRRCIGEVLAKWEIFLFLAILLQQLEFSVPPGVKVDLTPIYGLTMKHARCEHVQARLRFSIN
Chain of Voltage-gated inwardly rectifying potassium channel KCNH2 (Homo sapiens) (Q12809 whole entry, looked up): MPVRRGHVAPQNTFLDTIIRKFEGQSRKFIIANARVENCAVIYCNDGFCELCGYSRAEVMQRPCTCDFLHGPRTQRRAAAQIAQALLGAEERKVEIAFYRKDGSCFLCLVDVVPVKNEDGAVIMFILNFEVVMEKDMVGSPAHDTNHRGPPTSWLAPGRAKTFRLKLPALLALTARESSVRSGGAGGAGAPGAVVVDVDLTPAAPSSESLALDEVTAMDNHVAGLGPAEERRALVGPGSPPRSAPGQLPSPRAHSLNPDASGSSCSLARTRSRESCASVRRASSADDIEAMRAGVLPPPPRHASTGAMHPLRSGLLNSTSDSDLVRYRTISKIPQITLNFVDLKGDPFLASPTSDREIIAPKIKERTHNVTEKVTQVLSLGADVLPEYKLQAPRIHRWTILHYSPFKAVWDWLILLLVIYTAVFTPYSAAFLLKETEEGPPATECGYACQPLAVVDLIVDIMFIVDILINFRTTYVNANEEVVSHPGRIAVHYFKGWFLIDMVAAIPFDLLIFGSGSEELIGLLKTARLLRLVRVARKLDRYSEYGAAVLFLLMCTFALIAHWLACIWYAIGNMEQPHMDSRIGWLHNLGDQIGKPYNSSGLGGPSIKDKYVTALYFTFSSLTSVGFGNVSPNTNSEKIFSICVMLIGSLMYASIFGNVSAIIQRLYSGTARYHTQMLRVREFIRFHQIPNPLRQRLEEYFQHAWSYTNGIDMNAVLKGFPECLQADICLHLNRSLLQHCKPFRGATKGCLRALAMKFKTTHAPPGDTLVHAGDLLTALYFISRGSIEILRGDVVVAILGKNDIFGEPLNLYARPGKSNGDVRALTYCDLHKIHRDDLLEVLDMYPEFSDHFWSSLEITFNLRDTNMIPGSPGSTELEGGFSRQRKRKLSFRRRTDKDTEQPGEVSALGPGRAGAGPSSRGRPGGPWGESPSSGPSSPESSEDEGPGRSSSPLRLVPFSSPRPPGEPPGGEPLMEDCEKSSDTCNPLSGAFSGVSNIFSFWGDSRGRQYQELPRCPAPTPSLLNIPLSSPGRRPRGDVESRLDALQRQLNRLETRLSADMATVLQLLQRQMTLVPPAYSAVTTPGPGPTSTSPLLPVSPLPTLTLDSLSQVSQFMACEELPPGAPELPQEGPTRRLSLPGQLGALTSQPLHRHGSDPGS
Chain of Nuclear receptor subfamily 1 group I member 2 (Homo sapiens) (O75469 whole entry, looked up): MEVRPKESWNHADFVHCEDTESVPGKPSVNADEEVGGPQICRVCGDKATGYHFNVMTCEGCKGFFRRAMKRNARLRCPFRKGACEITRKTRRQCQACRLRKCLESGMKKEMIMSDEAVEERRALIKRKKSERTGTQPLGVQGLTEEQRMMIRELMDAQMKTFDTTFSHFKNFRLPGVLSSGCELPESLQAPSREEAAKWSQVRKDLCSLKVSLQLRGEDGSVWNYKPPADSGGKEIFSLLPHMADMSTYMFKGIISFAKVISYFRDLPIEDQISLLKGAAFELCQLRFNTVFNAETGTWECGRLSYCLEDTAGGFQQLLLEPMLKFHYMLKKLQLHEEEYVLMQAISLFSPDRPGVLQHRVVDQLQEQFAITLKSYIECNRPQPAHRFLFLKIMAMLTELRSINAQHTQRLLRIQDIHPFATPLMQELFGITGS
Chain of Cytochrome P450 3A4 (Homo sapiens) (P08684 whole entry, looked up): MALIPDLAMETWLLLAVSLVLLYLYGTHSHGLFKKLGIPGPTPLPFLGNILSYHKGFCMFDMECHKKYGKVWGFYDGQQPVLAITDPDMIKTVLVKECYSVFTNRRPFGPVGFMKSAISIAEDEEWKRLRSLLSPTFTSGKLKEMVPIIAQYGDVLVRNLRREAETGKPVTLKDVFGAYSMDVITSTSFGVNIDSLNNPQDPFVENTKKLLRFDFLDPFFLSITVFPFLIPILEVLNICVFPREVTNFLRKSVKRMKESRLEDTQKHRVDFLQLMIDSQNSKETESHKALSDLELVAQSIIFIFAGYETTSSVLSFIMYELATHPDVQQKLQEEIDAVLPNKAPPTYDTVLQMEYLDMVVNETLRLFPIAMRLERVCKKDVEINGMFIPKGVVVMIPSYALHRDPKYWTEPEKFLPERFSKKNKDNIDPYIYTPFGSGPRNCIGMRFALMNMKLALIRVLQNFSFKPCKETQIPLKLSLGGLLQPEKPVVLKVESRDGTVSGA
Chain of Cytochrome P450 2D6 (Homo sapiens) (P10635 whole entry, looked up): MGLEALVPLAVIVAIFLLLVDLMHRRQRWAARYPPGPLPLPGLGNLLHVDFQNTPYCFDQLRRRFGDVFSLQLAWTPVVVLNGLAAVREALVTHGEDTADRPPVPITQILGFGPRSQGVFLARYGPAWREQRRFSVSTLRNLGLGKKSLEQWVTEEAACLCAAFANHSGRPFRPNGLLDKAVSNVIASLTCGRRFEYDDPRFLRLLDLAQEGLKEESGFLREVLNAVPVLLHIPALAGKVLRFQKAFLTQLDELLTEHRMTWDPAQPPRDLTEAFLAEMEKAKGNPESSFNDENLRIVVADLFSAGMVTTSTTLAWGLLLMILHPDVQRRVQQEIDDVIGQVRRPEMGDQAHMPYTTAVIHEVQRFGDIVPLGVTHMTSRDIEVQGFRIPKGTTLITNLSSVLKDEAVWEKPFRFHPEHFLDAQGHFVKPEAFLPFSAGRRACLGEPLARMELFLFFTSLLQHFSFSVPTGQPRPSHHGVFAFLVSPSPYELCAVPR
Chain of Cytochrome P450 2C19 (Homo sapiens) (P33261 whole entry, looked up): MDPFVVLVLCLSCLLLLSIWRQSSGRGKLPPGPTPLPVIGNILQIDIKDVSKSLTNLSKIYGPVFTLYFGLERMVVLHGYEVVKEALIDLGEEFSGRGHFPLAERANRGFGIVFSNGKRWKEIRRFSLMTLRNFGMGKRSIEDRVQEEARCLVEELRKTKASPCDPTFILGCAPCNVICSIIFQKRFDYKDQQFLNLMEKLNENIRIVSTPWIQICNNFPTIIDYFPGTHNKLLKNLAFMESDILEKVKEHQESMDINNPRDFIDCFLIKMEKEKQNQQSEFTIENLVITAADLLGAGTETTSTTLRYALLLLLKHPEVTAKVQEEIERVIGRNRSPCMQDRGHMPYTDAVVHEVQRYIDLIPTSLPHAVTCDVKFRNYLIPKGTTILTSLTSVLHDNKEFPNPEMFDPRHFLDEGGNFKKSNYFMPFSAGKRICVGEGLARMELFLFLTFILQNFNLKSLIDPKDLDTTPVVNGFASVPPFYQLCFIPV
Chain of Cytochrome P450 2C9 (Homo sapiens) (P11712 whole entry, looked up): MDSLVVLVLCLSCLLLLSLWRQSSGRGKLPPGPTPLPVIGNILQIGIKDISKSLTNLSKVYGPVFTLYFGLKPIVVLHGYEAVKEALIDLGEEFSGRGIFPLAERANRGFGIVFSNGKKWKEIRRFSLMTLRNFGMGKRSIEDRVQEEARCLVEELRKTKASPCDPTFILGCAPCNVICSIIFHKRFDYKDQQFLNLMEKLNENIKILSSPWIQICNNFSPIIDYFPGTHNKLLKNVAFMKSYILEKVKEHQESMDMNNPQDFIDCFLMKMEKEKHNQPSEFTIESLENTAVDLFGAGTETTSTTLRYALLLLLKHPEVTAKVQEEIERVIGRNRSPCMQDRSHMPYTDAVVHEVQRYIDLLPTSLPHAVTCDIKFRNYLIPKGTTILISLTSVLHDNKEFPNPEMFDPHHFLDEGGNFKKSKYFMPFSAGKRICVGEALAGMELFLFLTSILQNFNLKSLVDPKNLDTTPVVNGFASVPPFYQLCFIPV
Chain of Nuclear receptor subfamily 1 group I member 2 (Rattus norvegicus) (Q9R1A7 whole entry, looked up): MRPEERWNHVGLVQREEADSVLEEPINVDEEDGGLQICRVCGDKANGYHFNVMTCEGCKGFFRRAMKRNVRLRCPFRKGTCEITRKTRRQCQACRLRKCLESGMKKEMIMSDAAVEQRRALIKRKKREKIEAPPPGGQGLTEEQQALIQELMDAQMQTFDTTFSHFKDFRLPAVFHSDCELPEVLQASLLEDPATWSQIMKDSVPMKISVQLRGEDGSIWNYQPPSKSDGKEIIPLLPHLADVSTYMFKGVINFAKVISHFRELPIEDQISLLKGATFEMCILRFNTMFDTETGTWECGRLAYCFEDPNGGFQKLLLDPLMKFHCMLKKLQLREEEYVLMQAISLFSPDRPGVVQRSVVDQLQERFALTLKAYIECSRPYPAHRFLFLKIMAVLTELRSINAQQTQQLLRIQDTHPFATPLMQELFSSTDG

Row | Compound | Potency [1] | Potency [2] | outcome [3] | Potency [4] | Potency [5] | Potency [6] | Potency [7] | Potency [8] | Potency [9] | Potency [10] | max activation [11] | Potency [12] | Potency [13] | Potency [14]
1 | O=c1[nH][nH]c(=O)c2cc([N+](=O)[O-])ccc12 | inactive | inactive | inactive | inactive | inactive | inactive | inactive | inactive | inactive | – | – | – | – | –
2 | CC1CCc2nccnc21 (stereo unspecified) | inactive | inactive | inactive | – | inactive | inactive | inactive | – | – | inactive | – | – | – | –
3 | COc1ccc2nc(S(=O)Cc3ncc(C)c(OC)c3C)[nH]c2c1 (stereo unspecified) | inactive | 67.8 µM (active) | inactive | 53.8 µM (active) and 26.6 µM (active) | 5.57 µM (active) and 17.4 µM (active) | 5.57 µM (active) and 11 µM (active) | 31.3 µM (active) and 13.8 µM (active) | 8.83 µM (active) and 15.5 µM (active) | inactive | – | – | – | – | –
4 | Cc1ccc(NC(=O)N(C)C)cc1NC(=O)N(C)C | inactive | inactive | inactive | – | inactive | inactive | – | – | inactive | – | – | – | – | –
5 | O=C(O)c1cc(Cl)cc(Cl)c1O | inactive | inactive | inactive | inactive | inactive | inactive | – | – | inactive | inactive | – | – | – | –
6 | Cc1ccc(S(=O)(=O)NC(=O)NC2CCCCC2)cc1 | inactive | inactive | inactive | – | inactive | inactive | – | inactive | inactive | inactive | -5.99% | inactive | inactive | –
7 | COC(=O)c1sccc1S(N)(=O)=O | inactive | inactive | inactive | inactive | – | 79.6 µM (active) | inactive | inactive | inactive | inactive | – | – | – | –
8 | C/C(C=O)=C\c1ccccc1 | inactive | inactive | inactive | 30 µM (active) | inactive | inactive | inactive | inactive | inactive | inactive | – | – | – | –
9 | CC1CCC(C(C)CS)CC1S (stereo unspecified) | inactive | inactive | inactive | inactive | inactive | inactive | – | inactive | – | 31.7 µM (active) | – | – | – | –
10 | COC(=O)CC(C(C)=O)C(=O)OC (stereo unspecified) | inactive | inactive | inactive | inactive | inactive | inactive | 44.8 µM (active) | – | inactive | inactive | – | – | – | –
11 | CCCC(=O)OC(=O)CCC | inactive | inactive | inactive | inactive | inactive | inactive | inactive | – | inactive | inactive | – | – | – | –
12 | CC(C)c1ccc(C#N)cc1 | inactive | inactive | inactive | – | inactive | inactive | inactive | inactive | inactive | inactive | – | – | – | –
13 | CC(C)OC(=O)c1ccccc1C(=O)OC(C)C | inactive | inactive | inactive | inactive | inactive | 79.6 µM (active) | 39.9 µM (active) | 3.56 µM (active) | inactive | inactive | – | – | – | –
14 | CCCCC(CC)COS(=O)(=O)O (stereo unspecified) | inactive | inactive | inactive | inactive | – | inactive | – | inactive | inactive | – | -1.14% | inactive | inactive | –
15 | O=NN(CCCl)C(=O)NCCCl | inactive | inactive | inactive | – | – | – | – | – | inactive | – | – | – | – | inactive
16 | CCC(=O)OCc1ccc(OC)cc1 | inactive | inactive | inactive | inactive | inactive | 64.9 µM (active) | – | 57.8 µM (active) | – | inactive | – | – | – | –
17 | N[C@@H](Cc1cc(I)c(O)c(I)c1)C(=O)O | inactive | 23.7 µM (active) | inactive | inactive | inactive | inactive | 38.9 µM (active) | inactive | inactive | inactive | – | – | – | –
18 | COc1ccc(C)cc1 | inactive | inactive | inactive | inactive | 17.8 µM (active) | 79.6 µM (active) | inactive | – | inactive | inactive | – | – | – | –
19 | CC(=O)c1ccc[nH]1 | inactive | inactive | inactive | inactive | inactive | inactive | – | – | inactive | inactive | – | – | – | –
20 | Oc1cccc2[nH]ccc12 | inactive | inactive | inactive | inactive | 15.5 µM (active) | inactive | – | inactive | inactive | inactive | – | – | – | –
21 | C1=CCC2CC=CC2C1 (stereo unspecified) | inactive | inactive | inactive | 54.4 µM (active) | inactive | 70.9 µM (active) | inactive | – | inactive | – | – | – | – | –
